Reference: PubChem BioAssay (NCI)
Where “and” joins values, the source holds several entries; their conditions need not be identical. Identical values can stand only once. Compounds without any hit were thinned out: in the full panel of roughly 83,000, 20% have a hit.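 In brief: 96-well plates, 48 h treatment, single concentration, percent growth endpoint.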 Values without a mark were called inactive. Calls of active or inactive are those of the source. The calls were made as follows: active = growth percent below 10; inactive = the rest.

How the values were obtained:
Assay in all cases: NCI-60 one-dose screen, 48 h (100 = growth as untreated, 0 = no growth, -100 = all killed)
Details in all cases: 10 µM unless noted
[1] = test system: NCI-H23 lung
[2] = test system: NCI-H226 lung
[3] = test system: NCI-H322M lung
[4] = test system: HOP-62 NSCLC
[5] = test system: NCI-H460 lung
[6] = test system: HOP-92 NSCLC
[7] = test system: NCI-H522 lung
[8] = test system: A549/ATCC NSCLC
[9] = test system: 786-0 renal
[10] = test system: COLO 205 colon
[11] = test system: DU-145 prostate
[12] = test system: K-562 leukemia
[13] = test system: MALME-3M melanoma
[14] = test system: MDA-MB-231 breast
[15] = test system: RXF 393 renal
[16] = test system: SF-268 CNS
[17] = test system: SF-295 CNS
[18] = test system: SF-539 CNS
[19] = test system: UACC-257 melanoma
[20] = test system: M14 melanoma

SMILES	growth [1]	growth [2]	growth [3]	growth [4]	growth [5]	growth [6]	growth [7]	growth [8]	growth [9]	growth [10]	growth [11]	growth [12]	growth [13]	growth [14]	growth [15]	growth [16]	growth [17]	growth [18]	growth [19]	growth [20]
CCCCn1c(C(=O)c2c[nH]c3ccccc23)n[nH]c1=S	92.6%	92.5%	96.7%	86%	98.7%	89.4%	83.3%	92.3%	102%	106%	104%	76.1%	111%	96.4%	107%	96.9%	103%	102%	94.8%	92.4%
COc1ccc2nc3cc(Cl)ccc3c(NCCCNCCC(C)O)c2c1 (stereo not given)	-48.8% (active)	-3.4% (active)	-24.8% (active)	-8.19% (active)	-53.5% (active)	-23.7% (active)	-34.3% (active)	-17.6% (active)	-49.5% (active)	-77.7% (active)	-16.2% (active)	-18.1% (active)	-76.1% (active)	-47.5% (active)	-67.6% (active)	-25.9% (active)	-11.9% (active)	-56.9% (active)	-83.9% (active)	-82% (active)
CN(C)C1CCN(C(=O)c2ccc(NC(=O)Nc3ccc(-c4nc(N5CCOCC5)c5cccn5n4)cc3)cc2)CC1	15.5%	-7.75% (active)	-9.27% (active)	-12.9% (active)	6.48% (active)	-31.2% (active)	14.6%	3.9% (active)	-18.6% (active)	-3.31% (active)	0.561% (active)	18.9%	-32.6% (active)	0.146% (active)	-30.4% (active)	2.29% (active)	-37.1% (active)	-39.6% (active)	-18.3% (active)	-0.109% (active)
COC(=O)c1nc(-c2ccc(C)cc2)oc1Sc1ccc(C)cc1	105%	104%	99.2%	94%	107%	87.9%	78.7%	97.6%	95.7%	102%	110%	82%	122%	96.1%	108%	103%	114%	96.8%	102%	93.2%
N#Cc1cc(-c2ccnc(Nc3ccc(NC(=O)CCl)cc3)n2)ccc1N1CCCC1	-31.3% (active)	-12.4% (active)	53.4%	-4.87% (active)	-35.9% (active)	28.4%	-41.3% (active)	-26.7% (active)	-14.6% (active)	-59.6% (active)	17.1%	2.55% (active)	-68.5% (active)	-31.8% (active)	-79.3% (active)	-8.99% (active)	-26.9% (active)	-94.4% (active)	3.7% (active)	-40.9% (active)
C=C1C(=O)O[C@@H]2[C@H]3[C@H](COC(C)=O)[C@@H](OC(C)=O)C[C@H]3C(=C)[C@@H](O)C[C@@H]12	96.2%	98.8%	102%	91.7%	103%	99.8%	73%	90.6%	85.8%	100%	76.5%	86.8%	88.9%	99%	99.5%	96.5%	103%	103%	83.3%	87.6%
Cn1cc(-c2csc(-c3c[nH]c4ccc(F)cc34)n2)c2cnccc21	49.3%	52%	15.4%	-55.1% (active)	-54.3% (active)	-47% (active)	-78.5% (active)	5.33% (active)	-94.5% (active)	-93.2% (active)	-19.6% (active)	-55.4% (active)	-94.9% (active)	-66.7% (active)	-90.8% (active)	-25.4% (active)	-75.4% (active)	-93.7% (active)	-68.6% (active)	-87% (active)
CN1CCN(c2ccc(/C=C/C(=O)c3ccc(O)cc3)cc2)CC1	93.9%	97%	101%	97.7%	101%	74.8%	88%	97.7%	98.8%	113%	93.2%	90.1%	99%	94.8%	95.3%	95.8%	95.1%	91.9%	96.1%	95.8%
COc1cc(NS(=O)(=O)C(C)C)cc(-c2cc(-c3ccc(N4CCNCC4)cc3)cnc2N)c1	84.1%	61.1%	91%	103%	97.1%	61.8%	52.8%	76.9%	45.1%	84.4%	90.8%	5.48% (active)	79.6%	89.8%	41%	70.3%	91.7%	58.3%	91.4%	58.6%
COCCn1cc(-c2csc(-c3cn(C)c4ccc(F)cc34)n2)c2cccnc21	76.3%	83%	75.7%	93.2%	51.6%	64.7%	30.8%	60.6%	62%	61.6%	69.9%	2.01% (active)	84.8%	51.5%	72.3%	77.2%	73.7%	78.1%	83.8%	50.5%
Nc1nc(N)c2c(n1)NC(c1cccc(Nc3ccnc4cc(C(F)(F)F)ccc34)c1)CC(c1ccc(F)cc1)=N2 (stereo not given)	70.4%	80%	86.4%	48.7%	18%	31.6%	48.2%	40.1%	60.4%	29.1%	63.8%	9.19% (active)	53.2%	44.8%	42.8%	52.2%	49.2%	73.8%	74.8%	27.7%
COc1ccc(NC(=O)Nc2ccccc2CNc2nc(Nc3ccc(OCCN4CCCC4)cc3)ncc2Cl)cc1	43.1%	76.1%	36.5%	6.02% (active)	-70.9% (active)	4.83% (active)	-3.26% (active)	18.4%	-84% (active)	1.65% (active)	18%	0.588% (active)	-63.7% (active)	-59.1% (active)	-75.6% (active)	35.8%	11.1%	-84.2% (active)	-46.8% (active)	-75.6% (active)
COc1nc(=O)n(C2C=CC(=O)O2)cc1F (stereo not given)	102%	106%	102%	110%	110%	87.8%	39.1%	123%	92.5%	46.5%	81.1%	40.8%	45.5%	100%	80.7%	85.7%	98.2%	99.1%	88.8%	69.9%
CN(C)CC1(C)Cc2ccsc2C1O (stereo not given)	106% and 109%	105%	119%	105% and 108%	112% and 108%	101% and 108%	94.5% and 94.3%	112% and 110%	97.2% and 94.9%	106% and 105%	116% and 97.1%	104% and 92.8%	98.8%	113% and 111%	108% and 109%	113% and 102%	121% and 115%	93.4% and 105%	108% and 110%	111% and 108%
